# Compound activity: PubChem BioAssay, National Center for Advancing Translational Sciences (NCATS)
# ATXN viability = viability counter-screen for ATXN expression inhibitors | Potency, µM (top dose mostly 56.7 µM), most hits filed as cytotoxic | 400,000 tested, 0.49% active | S2 cells (HEK-293 line with an ATXN2-luciferase reporter) viability, CellTiter-Fluor protease fluorescence, 24 h; further: nearly all actives have a fitted effect of over 40% in size
# ATXN2 expr inh = ATXN2 expression inhibition. HEK-293 ATXN2-luciferase reporter, luminescence, 24 h. Potency, µM (doses to about 57 µM), most hits filed as inhibitors. 360,000 tested, 0.72% active; further: nearly all actives have a fitted effect of over 55% in size
#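 qHTS (up to 57 uM final) was run with 24 h compound exposure of reporter cells at 37 °C. Each well was multiplexed: SteadyGlo luminescence measured ATXN2-luciferase expression after a fluorogenic Gly-Phe-AFC viability readout (25 uM final).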
# TGFb inhibitor = blocks TGF-b signaling | HepG2 CAGA-GFP TGF-b/SMAD3 reporter, GFP fluorescence, 18 h; TGF-beta stimulated, 500 pg/mL final | Potency, µM (titrated, usually from 46.1 µM), most hits filed as inhibitors | 410,000 tested, 1.2% active; further: nearly all actives have a fitted effect of over 65% in size
#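 GFP signal (ex488/em500-530) from TGF-beta-stimulated HEPG2 CAGA-GFP cells, 500 pg/mL final, 18 h at 37 degrees C in DMEM plus 1% FBS, normalized to unstimulated and DMSO-stimulated controls.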
# HTT ATP protect = Huntington cell model cytoprotection by ATP luminescence. Potency, µM (highest dose often 56.4 µM), hits mostly activators. PC12 HTT-Q103 induced, cytoprotection, ATP luminescence, 40 h. 230,000 tested, 0.14% active; further: nearly all actives have a fitted effect of over 45% in size
#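 Readout: ATPlite luminescence (ATP level). Model: stable PC12, inducible Htt exon1 Q103-GFP. Inducer: tebufenozide, 100 nM final. Compounds: dose series. No G418 in medium.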
# HTT aggregate = reduces HttQ103-GFP aggregates in PC12 cells; 220,000 tested, 1.1% active; Potency, µM (highest dose often 46.1 µM), hits mostly inhibitors; PC12 HttQ103-GFP aggregates, Acumen cytometry, 40 h; further: nearly all actives have a fitted effect of over 60% in size
#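 Aggregate formation scored by laser-scanning cytometer (488 excitation, 500–530 emission) in lysed PC12 cells expressing Q103-GFP after 100 nM tebufenozide induction; library tested in dose series, with ATPLite reagent added in the multiplex.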
# HepG2 tox-1 = HepG2 cytotoxicity, counter-screen for TGF-b inhibitors; HepG2 CAGA-GFP viability, ATP luminescence, 18 h; Potency, µM (doses to about 46.1 µM), most hits filed as cytotoxic; 410,000 tested, 0.76% active
#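 CellTiter-Glo luminescence gave cytotoxicity after 18 hours at 37 degrees C. The cells were HepG2 CAGA-GFP in 1% FBS DMEM, stimulated with 500 pg/mL TGF-beta after compound addition. %Activity was normalised to no-cell wells (complete cell-killing) and DMSO (no toxicity), and curves were fitted and classified.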
# TGFb confirm = TGF-b pathway inhibition, cherry-pick retest; Potency, µM (doses to about 46.1 µM), usual class: inhibitors; AID 720534; 1,600 tested, 63% active; shares compounds with TGFb inhibitor; HepG2 CAGA-GFP TGF-b reporter, GFP fluorescence, 18 h; cells stimulated with TGF-beta, 500 pg/mL; further: nearly all actives have a fitted effect of over 65% in size
# HepG2 tox-2 = toxic to HepG2 cells in TGF-b counterscreen | Potency, µM (titrated, usually from 46.1 µM), actives largely listed as inhibitors | HepG2 CAGA-GFP viability, ATP luminescence, 18 h; cells stimulated with TGF-beta, 500 pg/mL | shares compounds with TGFb inhibitor | 1,600 tested, 27% active | AID 720535; further: nearly all actives have a fitted effect of over 70% in size
# CCL64 TGFb inh = TGF-b inhibition, CCL64 orthogonal assay; CCL64 CAGA-GFP reporter, TGF-b stimulated, GFP fluorescence, 18 h; shares compounds with TGFb inhibitor; Potency, µM (top dose mostly 46.1 µM), hits mostly inhibitors; 1,600 tested, 41% active; AID 720536; further: nearly all actives have a fitted effect of over 65% in size
# TGFb COP inh = validation of TGF-b inhibitors in HepG2 COP promoter reporter | HepG2 COP-GFP TGF-b reporter, GFP fluorescence, 18 h; cells stimulated by added recombinant TGF-beta | shares compounds with TGFb inhibitor | Potency, µM (titrated, usually from 46.1 µM), actives largely listed as inhibitors | 1,600 tested, 3% active; further: nearly all actives have a fitted effect of over 70% in size
# Numbers stand for hits; – = inactive; ? = inconclusive; · = not tested or not shown; [ ] = remark or other dose. Most compounds without a hit are left out; they make up all but 2.8% or so of the library. The call rests on the fitted dose curve; in most records, active means well fitted curve in the direction sought with a large enough effect; inconclusive means small, poorly fitted or top-dose-only effect, or another doubt; inactive means no such curve, though single readings can be large; an effect the other way counts as inactive or inconclusive.
SMILES,ATXN viability,ATXN2 expr inh,TGFb inhibitor,HTT ATP protect,HTT aggregate,HepG2 tox-1,TGFb confirm,HepG2 tox-2,CCL64 TGFb inh,TGFb COP inh
O=C(Nc1cc(Cl)ccc1O)c1cc(-c2ccc3c(c2)OCO3)on1,–,–,–,·,·,–,·,·,·,·
CC(C)(O)C#Cc1ccc([C@@H]2C[C@H]3CN(c4ccccc4)C(=O)[C@]34CCCN24)s1,?,?,2.24µM,–[10 µM],?,–,0.731µM,?,5.17µM,–
Cc1ccc(OCCNC(=O)[C@H]2O[C@@H](n3cnc4c(N)ncnc43)[C@H](O)[C@@H]2O)cc1C,–,–,?,·,·,–,?,–,–,–
O=C(O)c1cccc(NS(=O)(=O)c2ccc(C3CCCCC3)cc2)c1,–,–,–,·,·,–,·,·,·,·
CN1N=C(C(=O)N2CCOc3ccc(CN4CCCC(C(=O)c5cccnc5)C4)cc3C2)CCC1=O (stereo unspecified),–,·,·,·,·,·,·,·,·,·
O=C(O)CC/C=C\CC[C@@H]1[C@@H](N2CCCCC2)[C@@H](O)C[C@@H]1OCc1ccc(-c2ccccc2)cc1,·,·,·,–,–,·,·,·,·,·
Cc1ccc2nc(-c3ccc(Cl)cc3)c(CC3CCCCC3)n2c1,?,–,–,·,·,–,·,·,·,·
COc1cc(O)cc(O)c1C(=O)/C=C/c1ccccc1,?,?,14.1µM,–[10 µM],–[9.22 µM],–,20.6µM,?,?,–
Cc1ccc2nc(/C(C#N)=C\c3ccc(N4CCOCC4)o3)[nH]c2c1,–,–,–,–[10 µM],?,–,·,·,·,·
COc1ccccc1Cc1c(-c2ccco2)nc2c(C)cc(Br)cn12,?,8.9µM,8.9µM,·,·,–,7.3µM,9.2µM,4.6µM,?
O=C(c1ccc2c(c1)OCO2)C1CCCN(Cc2ccc(OC(F)F)cc2)C1 (stereo unspecified),–,·,?,·,·,–,?,?,?,–
CC(=O)c1sc(NC(=O)C=C(C)C)nc1C,–,–,–,–[10 µM],–,–,·,·,·,·
Cc1sc2ncnc(N3CCC(C(=O)Nc4nc(-c5cccs5)cs4)CC3)c2c1C,?,–,?,·,·,–,7.3µM,?,?,–
COc1cc(OC)c2c(-c3cccc(-c4ccc(NC(C)=O)cc4)c3)cc(=O)oc2c1,?,–,4.5µM,–,·,–,1.6µM,–,2.1µM,–
CN(C)c1ccc(-c2nn3c(-c4cc(-c5ccccc5)n[nH]4)nnc3s2)cc1,·,·,?,·,·,–,·,·,·,·
COc1ccc(CN2CCC(n3cc(C(=O)N4CCCC4)nn3)CC2)c(OC)c1C,–,·,·,·,·,·,·,·,·,·
C=CCC[C@@H](Cc1ccc(F)cc1)C(=O)OC[C@@H](NC(=O)[C@@H](CC=C)CC(=O)N(CCO)Cc1ccccc1)c1ccccc1,?,?,11µM,·,·,–,15µM,–,?,–
c1ncc2snnc2n1,·,·,–,·,·,–,·,·,·,·
Fc1ccc2[nH]c3c(N4CCc5ccccc5C4)ncnc3c2c1,?,?,?,–[10 µM],–[9.22 µM],–,·,·,·,·
O=C(NCCc1ccccn1)c1cnn(-c2ncc3c(n2)-c2ccccc2CC3)c1C1CC1,–,·,·,·,·,·,·,·,·,·
O=C(NCC(c1ccco1)N1CCCCC1)c1ccc(COc2ccc(Cl)cc2)cc1 (stereo unspecified),?,?,12.6µM,·,·,–,16.4µM,?,16.4µM,–
CCc1ccc(S(=O)(=O)NCc2cccn2Cc2cccc(C)c2)cc1,?,?,?,·,·,–,·,·,·,·
C=CCNc1ncnc2c1ncn2C1OC(CO)C(O)C1O (stereo unspecified),–,–,10µM,–[10 µM],?,7.9µM,10µM,?,–,–
O=C(Nc1ccccc1N1CCCCC1)c1ccc(-c2ccc(Cl)cc2)o1,–,–,?,·,–,–,·,·,·,·
CC1CCCN(S(=O)(=O)c2ccc(S(=O)(=O)NC(C)c3cccs3)cc2)C1 (stereo unspecified),–,–,?,–,–,–,?,–,–,–
SMILES,ATXN viability,ATXN2 expr inh,TGFb inhibitor,HTT ATP protect,HTT aggregate,HepG2 tox-1,TGFb confirm,HepG2 tox-2,CCL64 TGFb inh,TGFb COP inh
COc1ccc2cc3[n+](cc2c1O)CCc1cc2c(cc1-3)OCO2,?,–,·,·,·,·,·,·,·,·
COc1ccc(C(=O)c2coc3c2C(=O)C(=O)c2ccccc2-3)cc1,?,–,?,–[10 µM],–[9.22 µM],–,·,·,·,·
COc1cc(NS(=O)(=O)c2ccc(N)cc2)nc(C)n1,–,–,·,·,·,·,·,·,·,·
COc1cc(NC(=O)N2CCc3nc(Nc4cc(Cl)cc(Cl)c4)ncc3C2)cc(OC)c1OC,–,?,17.8µM,·,·,–,20.6µM,?,7.31µM,–
Nc1nc(Nc2ccccc2)nc2ccccc12,–,–,–,–[10 µM],–,–,·,·,·,·
CCN(c1ccccc1)S(=O)(=O)c1cc(C(=O)Nc2cccc(Cl)c2)ccc1F,?,–,10µM,–[10 µM],–,–,9.2µM,?,14.6µM,–
COc1ccc(CCC(C)NCc2cc(OC)cc(OC)c2)cc1 (stereo unspecified),–,–,–,·,·,–,·,·,·,·
COc1ccc(-c2csc(NC(=O)c3ccccc3NS(=O)(=O)c3ccc(F)c(F)c3)n2)cc1,?,7.1µM,1.8µM,–[10 µM],2.5µM,–,2.3µM,1.5µM,1.8µM,–
Cc1ccc(-n2[nH]c(=O)c3cccnc32)cc1,–,–,–,–,–,–,·,·,·,·
COc1ccc([C@H]2CC(=O)C=C(c3ccc(Oc4ccccc4)cc3)C2)cc1OC,–,–,7.9µM,·,·,–,9.2µM,–,?,–
CC(=O)c1cccc(N=c2scc(-c3ccc(S(=O)(=O)N4CCOCC4)cc3)n2CCO)c1,–,–,?,·,?,–,–,–,?,–
COc1cc(=O)n2c(c1C(=O)N(C)Cc1cscn1)CCN(Cc1c(C)[nH]c3ccccc13)CC2,–,·,·,·,·,·,·,·,·,·
